MITF act = activators of MITF-driven TRPM1 promoter activity in SK-MEL-5 cells; SK-MEL-5 TRPM1-promoter luciferase, 24 h; % of positive control, neutral wells = 0; activation, % at 12.5 µM; actives 0.75% (n = 300,000); AID 588334;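 active means mean activation of at least 80% with every replicate also reaching 80%; inconclusive means mean reaches 80% but some replicate falls short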;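 further: 0% = neutral control wells and 100% = parthenolide positive control wells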
esBAF inh = SWI/SNF esBAF complex inhibition; actives 2% (n = 350,000); mouse ES cells, Bmi1-luciferase knock-in reporter, 24 h; 100% = twice the neutral-well signal; AID 602393; reporter increase, % at 12.5 µM; in the data active means activation above about 40%; inconclusive means no clear call, values can overlap the other calls;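 further: 0% = median of the plate's neutral control wells and 100% = double that signal; a rise in the Bmi1 reporter signal indicates esBAF inhibition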
EBV LMP1 NFkB = reduces LMP1-driven NF-kappaB luciferase signal; AID 504558; actives 0.69% (n = 350,000); inhibition, % at 12.5 µM; LMP1-induced NF-kappaB luciferase reporter cells, luminescence; in the data active means inhibition above about 41%; inconclusive means no clear call, values can overlap the other calls;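 further: 0% = neutral control wells and 100% = reference inhibitor control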
Statin myotox sup = protects C2C12 myotubes from simvastatin toxicity | ATP luminescence, 48 h; scaled: DMSO 0, geranylgeraniol control 100 | rescue of ATP level, % at 7.49 µM | actives 0.78% (n = 330,000);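 active means mean ATP rescue above about 67%, or every replicate alone reaching that limit, limit read from the data, passing the limit was not always enough; inconclusive means no clear call, values can overlap the other calls; inactive means mean under the limit and some replicate under it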;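 further: myotubes were challenged with 10 µM simvastatin during compound exposure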
MITF TRPM1 inh = inhibitors of MITF-driven TRPM1 promoter in melanoma cells; SK-MEL-5 TRPM1 promoter luciferase, 24 h; inhibition, % at 12.5 µM; actives 0.83% (n = 330,000); AID 488899;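 active means mean inhibition across replicates of 60% or more, whatever share of single replicates reaches that level; inconclusive means some that reach 60%, reason not given; inactive means mean inhibition across replicates below 60%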
Wnt act = activators of Wnt/beta-catenin signaling | activation, % at 9.35 µM | AID 743398 | actives 1.2% (n = 300,000) | Wnt/beta-catenin reporter cell assay, activator, plate reader; in the data active means activation above about 30%, passing the limit was not always enough; inconclusive means no clear call, values can overlap the other calls;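 further: 0% = neutral control wells and 100% = positive control wells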
Starred values were filed as active, the others as inactive; ? = inconclusive; nt = no result shown. A selection: hits, their analogues and other compounds. The true share with any hit is near 4%.

SMILES | MITF act | esBAF inh | EBV LMP1 NFkB | Statin myotox sup | MITF TRPM1 inh | Wnt act
O=C(N/N=C/c1ccc(OC(=O)c2ccccc2)cc1)c1cccc(O)c1 | 16 | nt | -4 | nt | -14 | 47*
Cc1ccc(N=Nc2ccc(O)c3ncccc23)cc1C | -36 | nt | -8 | nt | 39 | 1
O=C(O)c1c2c(nc3ccccc13)/C(=C/c1ccc(O)cc1)CC2 | -27 | nt | 53* | nt | 28 | -1
O=C1CC(c2cccc(F)c2)c2c(c3ccccc3[nH]c2=O)O1 (stereo not given) | -11 | nt | 10 | nt | 10 | -1
Cc1ccc(N/N=C2\CS(=O)(=O)N(C)c3ccsc32)cc1 | 9 | 59* | -32 | 0 | -11 | 8
C[C@@H]1CN([C@@H](C)CO)C(=O)c2cccc(NC(=O)c3nc4ccccc4s3)c2O[C@H]1CN(C)C(=O)Nc1ccccc1 | nt | 0 | nt | 22 | nt | nt
Nc1nc(C(=O)N2CCOCC2)nn1S(=O)(=O)c1ccc(Cl)cc1 | 10 | 1 | -10 | 1 | -7 | -6
CCOC(=O)c1c(NC(=O)CSc2nnc(C)s2)sc2c1CCC(C)C2 (stereo not given) | 13 | -5 | 0 | 98* | -12 | nt
O=C(Nc1nc(=O)c2ccccc2s1)c1ccc(F)cc1 | 62 | 51* | -18 | 19 | -56 | -2
O=C(C(Sc1ccccc1)c1ccccc1)N1CCN(c2ccccc2F)CC1 (stereo not given) | 2 | nt | 3 | nt | 1 | -3
COc1ccc2oc(=O)c(C(=O)N3CCN(C(=O)c4ccccc4)CC3)cc2c1 | 1 | 0 | -2 | -1 | -2 | -1
COc1ccc(NC(=O)c2sc(NC(=O)COc3ccccc3)nc2C)cc1 | 1 | 9 | -10 | -32 | 0 | nt
C[C@H]1CN([C@@H](C)CO)C(=O)c2cc(N(C)C)ccc2O[C@H]1CN(C)Cc1ccc(C(F)(F)F)cc1 | nt | -2 | nt | -81 | nt | nt
NC1=C(Br)C(=O)c2ccccc2C1=O | nt | nt | -2 | nt | 71* | 10
Cc1nc(-c2cccc(NC(=O)c3ccco3)c2)cs1 | 18 | 15 | -13 | -15 | -15 | 6
CCOC(=O)c1ccc2nc3c(cc2c1)CCS3 | 72 | 50* | -45 | 40 | -69 | nt
Cc1ccc(Cl)cc1NC(=O)c1cc2ccccc2cc1O | -73 | -28 | 37 | -166 | 72* | -22
CC(C)(C)C(=O)Cn1ncc(Br)c(Br)c1=O | -92 | nt | 61* | nt | 93* | -24
Cc1ccc2[nH]c(=O)c(CN(Cc3cccs3)C(=S)NCC3CCCO3)cc2c1 (stereo not given) | -6 | nt | -4 | nt | 6 | nt
O=C(c1cc(-c2ccc(Cl)cc2)on1)N1CCOCC1 | 33 | -35 | 4 | 5 | -42 | nt
O=C1c2ccccc2CCCC12N=NCC2c1cccc2ccccc12 (stereo not given) | -4 | -1 | 6 | -20 | 8 | -3
Clc1ccccc1OCc1nc(-c2ccccn2)no1 | 24 | 0 | -6 | -1 | -23 | 39*
C[C@@H]1CN([C@H](C)CO)C(=O)Cc2cc(NS(=O)(=O)c3ccccc3)ccc2O[C@H]1CN(C)C(=O)Nc1ccc(C(F)(F)F)cc1 | nt | 2 | nt | -2 | nt | nt
CCN(CC)CCN(C(=O)c1ccc(S(=O)(=O)N(C)C2CCCCC2)cc1)c1nc2c(C)cccc2s1 | -7 | -6 | 15 | -5 | 11 | 7
S=C(NCCSCc1ccc(Cl)cc1Cl)Nc1ccccc1 | -4 | -2 | -4 | 28 | 3 | nt
SMILES | MITF act | esBAF inh | EBV LMP1 NFkB | Statin myotox sup | MITF TRPM1 inh | Wnt act
CCC(Oc1ccccc1)C(=O)Nc1ccc(S(=O)(=O)Nc2ncccn2)cc1 (stereo not given) | 16 | 5 | -8 | 3 | -19 | -1
O=c1c([N+](=O)[O-])c(N2CCOCC2)c2ccccc2n1Cc1ccccc1 | -3 | nt | -2 | nt | 0 | -1
O=C(c1ccc(C(F)(F)F)cc1)n1ccc(-c2cccs2)n1 | -2 | nt | -2 | nt | 1 | 42*
CC1Cc2nc(SCC(N)=O)n(C)c(=O)c2S1 (stereo not given) | 1 | -3 | 2 | 135* | 5 | -3
C=CCN(CC=C)C(=O)C(=O)c1cc(C)n(-c2ccc([N+](=O)[O-])cc2)c1C | -3 | 2 | 6 | 32 | 6 | nt
O=C(Cn1cc(C(F)(F)F)cc(Cl)c1=O)NCc1ccc(F)cc1 | 48 | 58* | -8 | 1 | -54 | 9
COC(=O)Cc1ccc(NC(=O)c2ccc(Br)o2)cc1 | 48 | 57* | -1 | -2 | -46 | 9
O=C(c1ccccc1)c1cnc(-c2ccc(Cl)cc2)s1 | nt | 39 | -34 | -15 | -10 | 40*
N=c1c2c(n(Cc3ccc(Br)cc3)c3c1CCC3)CCCC2 | -63 | nt | 12 | nt | 65* | -6
CCN(CC)S(=O)(=O)c1ccc(-n2c(=O)c(C(C)C)c(C)n2C)cc1 | 6 | 7 | -10 | 87* | -5 | -3
CCC(=O)Nc1nnc(/C=C/c2ccc(OC)cc2)s1 | nt | nt | -9 | nt | -50 | 34*
Cc1ccc(/C=C2/CCc3c([nH]c4ccccc34)C2=O)cc1 | 100* | 34 | -63 | -5 | -94 | 54*
CO[C@@H]1CN(C)C(=O)c2cc(NC(=O)Nc3ccccc3F)ccc2OC[C@@H](C)N(S(=O)(=O)CC(F)(F)F)C[C@H]1C | nt | 7 | nt | -5 | nt | nt
CC1(C)CC(=O)C(=Cc2cn(-c3ccccc3)nc2-c2ccc(Cl)cc2)C(=O)C1 | 13 | 83* | -9 | -18 | -12 | nt
Clc1cccc(N/N=C/c2ccc(N3CCOCC3)cc2)c1 | ? | -5 | -22 | -47 | -81 | -2
CCOC(=O)c1csc(-c2ccc3c(c2)CCO3)n1 | nt | nt | -8 | nt | -70 | 40*
COC(=O)C1=C(C)NC(=O)CC1c1cc(Br)ccc1F (stereo not given) | -7 | 3 | -3 | 111* | 8 | -1
N/C(=N\OC(=O)c1cccc2ccccc12)c1cccc([N+](=O)[O-])c1 | 43 | 10 | -33 | 15 | -46 | 0
COc1ccc(NC(=O)/C=C/c2ccccc2)cn1 | 122* | 42* | -11 | 0 | -112 | nt
CCO[C@H]1OC(C(=O)NCc2nc3ccccc3[nH]2)=C[C@@H](C2CC2)[C@@H]1CCCO | -22 | 3 | 4 | -65 | 25 | -13
CC1(C)Cc2nc3sc4c(=O)n(Cc5ccccc5)cnc4c3cc2CS1 | 1 | nt | -7 | nt | 1 | -1
CN1c2ccc(-c3ccccc3)cc2[C@H]2[C@H](CCN2C(=O)c2ccccc2F)[C@H]1CO | nt | -2 | nt | 39 | nt | nt
Nc1c(Br)cc2oc(-c3ccccc3)nc2c1Br | 36 | 58* | -44 | 11 | -32 | nt
O=C(c1cc(-c2ccc(F)cc2)on1)N1CCCC1 | 10 | -26 | 21 | 27 | -9 | nt
COc1ccc(-n2nnc3c(=O)n(CC(=O)N4CCCc5ccccc54)cnc32)cc1 | nt | -8 | -2 | -22 | nt | -5

Screening data from PubChem.
